Experimental data from PubChem BioAssay AID624255 (Broad Institute, 2012).
Where “and” joins values, the source holds several entries; their conditions need not be identical. Equal values may be shown once. Among all 77,000 compounds or so, about 4,600 (6%) were called active. About 1% were inconclusive and are not listed. The sample as a whole holds a higher share of actives than the screen did. A number with no mark means an inactive call.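 How the source made its calls: active means mean inhibition above about 93%, with at least 55% of replicates each passing it (limit read from the data, passing the limit was not always enough); inconclusive means only one of those two conditions holds; inactive means neither condition holds.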

Assay: growth inhibition of T. cruzi in host fibroblasts – cell-based, beta-gal Tulahuen parasites, NIH3T3 host, luminescence, primary screen (AID 624255)
Conditions: T. cruzi beta-gal in NIH3T3, GalScreen luminescence, 90 h; at 8.34 µM; stronger effect = higher value

Which inhibition does the source give for C[C@@H]1CCCCO[C@@H](CN(C)C(=O)Nc2ccc(F)cc2)[C@H](C)CN([C@@H](C)CO)C(=O)c2cc(NS(C)(=O)=O)ccc2O1 here?
Its inhibition is 23.8%.

For CC(=O)N(C)C[C@H]1Oc2cc(C#CC3CC3)ccc2S(=O)(=O)N([C@H](C)CO)C[C@@H]1C, which inhibition is on record?
Its inhibition is 21.1%.

For C[C@@H]1CN([C@@H](C)CO)C(=O)c2cccc(NC(=O)c3nc4ccccc4s3)c2O[C@H]1CN(C)S(=O)(=O)c1cccs1, which inhibition is on record?
Its inhibition is 82.6%.

For CCCC#Cc1ccc([C@H]2[C@H]3CN(Cc4cncnc4)CCCCN3[C@H]2CO)cc1, which inhibition is on record?
Its inhibition is 63.2%.

For COc1ccccc1NC(=O)N1CCCCN2[C@@H](CO)[C@@H](c3ccc(C#Cc4ccccc4)cc3)[C@@H]2C1, which inhibition is on record?
The inhibition was 94.4%.

For O=C(C[C@@H]1CC[C@@H](NC(=O)CC2CC2)[C@H](CO)O1)NCc1ccc(-c2ccccc2)cc1, which inhibition is on record?
The inhibition was 36.4%.

Which inhibition does the source give for O=C(C[C@H]1CC[C@@H]2[C@H](COC[C@@H](O)CN2C(=O)Nc2ccc(C(F)(F)F)cc2)O1)NCCc1ccncc1 here?
The inhibition was 57%.

Which inhibition does the source give for CN1c2ccc(Br)cc2[C@H]2[C@H](CCN2S(=O)(=O)c2ccccc2)[C@@H]1CO here?
Its inhibition is 95.5%.

For C[C@H]1CN([C@@H](C)CO)S(=O)(=O)c2ccc(-c3cccc(F)c3)cc2O[C@@H]1CN(C)C, which inhibition is on record?
The inhibition was -32.3% and -49.6%.

Which inhibition does the source give for COc1ccccc1NC(=O)N[C@H]1CC[C@@H](CCn2cc(C3(O)CCCC3)nn2)O[C@@H]1CO here?
The inhibition was 0.23%.

For CCC(=O)N(C)C[C@H]1Oc2cc(C#CC3CC3)ccc2S(=O)(=O)N([C@@H](C)CO)C[C@@H]1C, which inhibition is on record?
The inhibition was 3.97%.

With Cc1cccc(-c2ccc([C@H]3[C@@H](CO)N4CCCCN(Cc5cncnc5)C[C@H]34)cc2)c1 as the compound, how does the inhibition read?
Its inhibition is 104% (active).

Which inhibition does the source give for COC(=O)C[C@@H]1CC[C@@H]2[C@H](COc3ccc(NC(=O)c4ccccc4OC)cc3C(=O)N2C)O1 here?
Its inhibition is 44.4%.

Which inhibition does the source give for O=C(C1CC1)N1CCCCN2[C@H](C1)[C@@H](c1ccc(-c3cccc(F)c3)cc1)[C@@H]2CO here?
Its inhibition is 32.6%.

Which inhibition does the source give for COc1ccc(-c2ccc([C@H]3[C@H]4CN(C(=O)c5ccc6c(c5)OCO6)CCCCN4[C@H]3CO)cc2)cc1 here?
The inhibition was 117% (active).

Which inhibition does the source give for O=C(C[C@@H]1CC[C@H]2[C@@H](COC[C@H](O)CN2S(=O)(=O)c2ccc(F)cc2)O1)N[C@H]1CCN(Cc2ccccc2)C1 here?
Its inhibition is 67.7%.

For COc1ccc(NC(=O)N(C)C[C@H]2Oc3cc(-c4ccncc4)ccc3S(=O)(=O)N([C@H](C)CO)C[C@H]2C)cc1, which inhibition is on record?
Its inhibition is 70.2%.

For C[C@@H]1CCCCO[C@@H](CN(C)S(=O)(=O)c2ccc(F)cc2)[C@@H](C)CN([C@@H](C)CO)C(=O)c2cc(NS(=O)(=O)c3cccs3)ccc2O1, which inhibition is on record?
Its inhibition is 10.6%.

With O=C(C[C@@H]1CC[C@H]2[C@@H](COC[C@@H](O)CN2C(=O)c2ccc3c(c2)OCO3)O1)NC1Cc2ccccc2C1 as the compound, how does the inhibition read?
Its inhibition is -11.4%.

With O=C(c1ccc(F)cc1)N1CCCCN2[C@H](C1)[C@@H](c1ccc(C#CC3(O)CCCC3)cc1)[C@@H]2CO as the compound, how does the inhibition read?
The inhibition was 113% (active).

With C[C@@H]1CN([C@@H](C)CO)C(=O)c2cccc(NC(=O)c3cnccn3)c2O[C@H]1CN(C)Cc1ccc(C(=O)O)cc1 as the compound, how does the inhibition read?
Its inhibition is -4.45%.

For OC[C@@H]1Nc2ccc(-c3cccc(F)c3)cc2[C@H]2[C@@H]1CCN2Cc1ccncc1, which inhibition is on record?
The inhibition was 115% (active).

Which inhibition does the source give for CO[C@H]1CN(C)C(=O)c2ccc(NS(C)(=O)=O)cc2OC[C@H](C)N(C(=O)C2CCC2)C[C@H]1C here?
The inhibition was 11%.

For C[C@@H]1CN([C@@H](C)CO)S(=O)(=O)c2ccc(C3=CCCCC3)cc2O[C@@H]1CN(C)Cc1cccc(C(=O)O)c1, which inhibition is on record?
Its inhibition is 24%.

Which inhibition does the source give for CCCC(=O)Nc1ccc2c(c1)C(=O)N(C)C[C@@H](OC)[C@H](C)CN(C(C)=O)[C@H](C)CO2 here?
The inhibition was -1.03%.

For Cc1ccccc1-c1ccc([C@@H]2[C@@H](CO)N3CCCCN(C(=O)Nc4cccc(F)c4)C[C@H]23)cc1, which inhibition is on record?
Its inhibition is 91.9%.

Which inhibition does the source give for CC(C)NC(=O)N1[C@H](C#N)[C@H](c2ccc(C#CC3CCCCC3)cc2)[C@H]1CO here?
The inhibition was 107% (active).

For CC(C)C#Cc1ccc([C@H]2[C@H](CO)N3CCCCN(C(=O)c4ccc(F)cc4)C[C@@H]23)cc1, which inhibition is on record?
Its inhibition is 80.8%.

For CO[C@@H]1CN(C)C(=O)c2cc(NC(=O)C3CCCCC3)ccc2OC[C@@H](C)N(C(=O)Nc2ccc(C(F)(F)F)cc2)C[C@H]1C, which inhibition is on record?
The inhibition was 15.6%.

For CCCC#Cc1ccc([C@@H]2[C@H](CO)N3CCCCN(S(=O)(=O)c4ccccc4F)C[C@@H]23)cc1, which inhibition is on record?
The inhibition was 37.8%.

For COc1ccc(S(=O)(=O)N2CCCCN3[C@H](CO)[C@H](c4ccc(C5=CCCCC5)cc4)[C@@H]3C2)cc1, which inhibition is on record?
Its inhibition is 88.5%.

For COc1ccc(S(=O)(=O)N(C)C[C@@H]2OCCCC[C@@H](C)Oc3ccc(N(C)C)cc3C(=O)N([C@@H](C)CO)C[C@@H]2C)cc1, which inhibition is on record?
The inhibition was 46.8%.

With C[C@@H]1CN([C@@H](C)CO)C(=O)c2cc(NC(=O)Nc3cccc4ccccc34)ccc2O[C@@H](C)CCCCO[C@H]1CN(C)Cc1ccccc1 as the compound, how does the inhibition read?
The inhibition was 112% (active).

For CS(=O)(=O)N1CCCCN2[C@@H](CO)[C@@H](c3ccc(Br)cc3)[C@@H]2C1, which inhibition is on record?
The inhibition was -42.1%.

Which inhibition does the source give for N#Cc1cccc(-c2ccc3c(c2)[C@H]2[C@H](CCN2S(=O)(=O)c2ccc(F)cc2)[C@@H](CO)N3)c1 here?
Its inhibition is 19.2%.

Which inhibition does the source give for C[C@@H]1CCCCO[C@H](CN(C)S(=O)(=O)c2ccc(Cl)cc2)[C@H](C)CN([C@H](C)CO)C(=O)c2cc(NC(=O)NC3CCCCC3)ccc2O1 here?
The inhibition was 92.2%.

For C[C@@H]1CN([C@H](C)CO)C(=O)c2cc(NS(=O)(=O)c3cccs3)ccc2O[C@@H](C)CCCCO[C@@H]1CN(C)S(=O)(=O)c1cccs1, which inhibition is on record?
Its inhibition is -40.5%.

With COc1ccccc1S(=O)(=O)N[C@@H]1CC[C@H](CC(=O)N2CCN(C)CC2)O[C@@H]1CO as the compound, how does the inhibition read?
The inhibition was -19.7%.

With O=C(Nc1ccc(F)cc1)N1CCCCN2[C@H](CO)[C@H](c3ccc(C#Cc4ccccc4)cc3)[C@H]2C1 as the compound, how does the inhibition read?
The inhibition was 76.6%.

Which inhibition does the source give for CN(C)C(=O)c1ccc(-c2ccc([C@@H]3[C@H](CO)N4CCCCN(S(C)(=O)=O)C[C@@H]34)cc2)cc1 here?
The inhibition was 103% (active).

Which inhibition does the source give for Cc1ccc(S(=O)(=O)Nc2ccc3c(c2)C(=O)N([C@H](C)CO)C[C@@H](C)[C@H](CN(C)S(=O)(=O)c2ccc(C)cc2)OCCCC[C@@H](C)O3)cc1 here?
The inhibition was 89.1%.

Which inhibition does the source give for Cc1ccccc1S(=O)(=O)N1CC[C@H]2[C@H](CO)Nc3ccc(-c4cccc(F)c4)cc3[C@H]21 here?
Its inhibition is 100% (active).

Which inhibition does the source give for C[C@H](CO)N1C[C@H](C)[C@@H](CN(C)S(=O)(=O)c2cccc(F)c2)OCc2ccccc2-c2c(n(C)c3ccccc23)C1=O here?
Its inhibition is 98% (active).

For CCN(C[C@@H]1[C@@H](c2ccccc2)[C@H](CO)N1C(C)=O)C(=O)NC(C)C, which inhibition is on record?
Its inhibition is 7.85%.

For COCC#Cc1ccc([C@@H]2[C@@H](CO)N3CCCCN(C(=O)COC)C[C@@H]23)cc1, which inhibition is on record?
The inhibition was 12.3%.

For CCC(=O)N1CCCCN2[C@H](C1)[C@@H](c1ccc(C#CCOC)cc1)[C@@H]2CO, which inhibition is on record?
Its inhibition is 14%.

For CNC(=O)C[C@H]1CC[C@H]2[C@@H](COc3ccc(NC(=O)c4cccc(OC)c4)cc3C(=O)N2C)O1, which inhibition is on record?
Its inhibition is 3.49%.

For N#C[C@@H]1N[C@@H](CO)[C@@H]1c1ccc(C#Cc2ccccc2F)cc1, which inhibition is on record?
Its inhibition is 79.1%.

Which inhibition does the source give for COc1cccc(-c2ccc3n(c2=O)C[C@H]2[C@H](CO)[C@@H](C(=O)N4CCCCC4)N(C)[C@@H]32)c1 here?
Its inhibition is 13.1%.

Which inhibition does the source give for O=C(Nc1ccc(F)cc1)N[C@H]1CC[C@H](CCn2cc(-c3ccc(F)cc3)nn2)O[C@@H]1CO here?
The inhibition was -16.9%.

Which inhibition does the source give for O=C(c1cccnc1)N1CC[C@@H]2[C@@H](CO)Nc3ccc(-c4ccccc4)cc3[C@@H]21 here?
The inhibition was 77.8%.

For C[C@H]1CN([C@@H](C)CO)C(=O)c2cccc(NS(=O)(=O)c3cn(C)cn3)c2O[C@H]1CN(C)C(=O)Nc1ccc2c(c1)OCO2, which inhibition is on record?
Its inhibition is -234%.

Which inhibition does the source give for COc1ccc(CN(C)C[C@H]2OCCCC[C@@H](C)Oc3ccc(NS(C)(=O)=O)cc3C(=O)N([C@@H](C)CO)C[C@H]2C)cc1 here?
The inhibition was 89.5%.

For C[C@H](O)C#Cc1ccc([C@@H]2[C@H](CO)N3CCCCN(CC4CC4)C[C@@H]23)cc1, which inhibition is on record?
Its inhibition is 8.49%.

With O=C(Cc1ccccn1)N[C@H]1CC[C@@H](CC(=O)N2CCCCC2)O[C@@H]1CO as the compound, how does the inhibition read?
The inhibition was -26%.

With CCCNC(=O)Nc1ccc2c(c1)C(=O)N(C)[C@H]1CC[C@H](CC(=O)NC3CCC3)O[C@H]1CO2 as the compound, how does the inhibition read?
Its inhibition is 57.7%.

With COCC(=O)N1C[C@H]2[C@@H](c3ccccc31)[C@@H](CO)N2Cc1ccccc1 as the compound, how does the inhibition read?
The inhibition was -14.2%.

With CCCC(=O)Nc1ccc2c(c1)OC[C@@H](C)N(CC1CCOCC1)C[C@H](C)[C@H](OC)CN(C)C2=O as the compound, how does the inhibition read?
The inhibition was 7.69%.

With C[C@@H]1CN([C@@H](C)CO)C(=O)Cc2cc(NC(=O)C3CCCCC3)ccc2O[C@@H]1CN(C)Cc1ccc(C(=O)Nc2ccccc2N)cc1 as the compound, how does the inhibition read?
The inhibition was 103% (active).

Which inhibition does the source give for Cc1ccc(S(=O)(=O)N[C@H]2CC[C@@H](CC(=O)NCCCN(C)C)O[C@H]2CO)cc1 here?
Its inhibition is -52%.
